Experiments:
Test in all cases: log2 ratio of Biotin-Ahx-Ub-VS probe labelling (fragment/DMSO); higher = less target engagement (more negative = stronger competition), active = hit call of the paper (q ≤ 0.05, log2 ratio ≤ -1)
Settings in all cases: compound concentration: 200 uM; treatment time: 3 h
USP42 = biological target: T1, USP42 (UniProt Q9H9J4)
T1 sequence (whole entry): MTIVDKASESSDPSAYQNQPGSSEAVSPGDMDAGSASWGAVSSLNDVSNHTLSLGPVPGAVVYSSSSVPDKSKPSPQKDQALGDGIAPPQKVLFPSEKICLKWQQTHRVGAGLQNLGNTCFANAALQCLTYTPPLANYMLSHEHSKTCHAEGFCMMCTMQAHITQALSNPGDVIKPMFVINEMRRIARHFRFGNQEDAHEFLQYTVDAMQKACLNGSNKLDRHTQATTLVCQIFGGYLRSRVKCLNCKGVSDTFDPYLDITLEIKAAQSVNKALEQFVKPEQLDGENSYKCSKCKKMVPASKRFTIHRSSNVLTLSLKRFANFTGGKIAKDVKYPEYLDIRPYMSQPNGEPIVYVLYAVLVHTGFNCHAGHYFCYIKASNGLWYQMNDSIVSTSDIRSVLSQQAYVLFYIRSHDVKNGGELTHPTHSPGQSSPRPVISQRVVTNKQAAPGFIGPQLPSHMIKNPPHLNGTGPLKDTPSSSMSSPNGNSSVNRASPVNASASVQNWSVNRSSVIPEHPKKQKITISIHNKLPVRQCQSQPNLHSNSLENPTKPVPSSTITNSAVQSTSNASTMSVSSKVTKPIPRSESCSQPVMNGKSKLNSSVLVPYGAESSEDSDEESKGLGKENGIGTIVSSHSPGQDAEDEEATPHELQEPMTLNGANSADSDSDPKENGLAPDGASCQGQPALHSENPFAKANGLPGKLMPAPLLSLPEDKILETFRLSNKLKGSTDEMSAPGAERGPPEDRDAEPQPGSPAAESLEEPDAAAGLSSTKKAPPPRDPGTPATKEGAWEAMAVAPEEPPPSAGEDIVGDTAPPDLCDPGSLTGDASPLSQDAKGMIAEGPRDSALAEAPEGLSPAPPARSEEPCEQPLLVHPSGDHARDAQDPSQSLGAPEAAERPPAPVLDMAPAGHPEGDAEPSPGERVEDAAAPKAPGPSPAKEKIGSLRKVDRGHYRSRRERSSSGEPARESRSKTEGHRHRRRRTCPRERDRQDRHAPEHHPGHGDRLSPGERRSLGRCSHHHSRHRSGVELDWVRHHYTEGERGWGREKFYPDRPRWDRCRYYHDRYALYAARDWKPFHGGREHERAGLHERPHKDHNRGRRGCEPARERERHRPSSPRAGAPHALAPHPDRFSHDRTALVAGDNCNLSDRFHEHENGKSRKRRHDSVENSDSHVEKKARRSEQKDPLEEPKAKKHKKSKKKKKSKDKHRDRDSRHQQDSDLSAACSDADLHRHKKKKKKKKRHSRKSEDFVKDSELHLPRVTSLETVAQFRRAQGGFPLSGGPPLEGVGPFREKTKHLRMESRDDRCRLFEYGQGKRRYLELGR
Method in brief: (§1)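 Labelled DUBs from HEK293T lysate were NeutrAvidin-enriched, digested with LysC and trypsin, and run by diaPASEF LC-MS/MS. Before that, each 495 µg sample in Tris/CHAPS/IGEPAL buffer with protease inhibitors was treated in triplicate with fragment at 200 µM or vehicle for 3 h, then with Biotin-Ahx-Ub-VS at 0.5 µM final for 1 h. Values are average log2 ratios of fragment over vehicle by unpaired t-test, based on global-median-normalised Spectronaut label-free quantities from proteins with ≥2 unique peptides.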

USP46 = USP46 (UniProt P62068)
Method in brief: as §1

USP47 = biological target: T2, USP47 (UniProt Q96K76)
T2 sequence (whole entry): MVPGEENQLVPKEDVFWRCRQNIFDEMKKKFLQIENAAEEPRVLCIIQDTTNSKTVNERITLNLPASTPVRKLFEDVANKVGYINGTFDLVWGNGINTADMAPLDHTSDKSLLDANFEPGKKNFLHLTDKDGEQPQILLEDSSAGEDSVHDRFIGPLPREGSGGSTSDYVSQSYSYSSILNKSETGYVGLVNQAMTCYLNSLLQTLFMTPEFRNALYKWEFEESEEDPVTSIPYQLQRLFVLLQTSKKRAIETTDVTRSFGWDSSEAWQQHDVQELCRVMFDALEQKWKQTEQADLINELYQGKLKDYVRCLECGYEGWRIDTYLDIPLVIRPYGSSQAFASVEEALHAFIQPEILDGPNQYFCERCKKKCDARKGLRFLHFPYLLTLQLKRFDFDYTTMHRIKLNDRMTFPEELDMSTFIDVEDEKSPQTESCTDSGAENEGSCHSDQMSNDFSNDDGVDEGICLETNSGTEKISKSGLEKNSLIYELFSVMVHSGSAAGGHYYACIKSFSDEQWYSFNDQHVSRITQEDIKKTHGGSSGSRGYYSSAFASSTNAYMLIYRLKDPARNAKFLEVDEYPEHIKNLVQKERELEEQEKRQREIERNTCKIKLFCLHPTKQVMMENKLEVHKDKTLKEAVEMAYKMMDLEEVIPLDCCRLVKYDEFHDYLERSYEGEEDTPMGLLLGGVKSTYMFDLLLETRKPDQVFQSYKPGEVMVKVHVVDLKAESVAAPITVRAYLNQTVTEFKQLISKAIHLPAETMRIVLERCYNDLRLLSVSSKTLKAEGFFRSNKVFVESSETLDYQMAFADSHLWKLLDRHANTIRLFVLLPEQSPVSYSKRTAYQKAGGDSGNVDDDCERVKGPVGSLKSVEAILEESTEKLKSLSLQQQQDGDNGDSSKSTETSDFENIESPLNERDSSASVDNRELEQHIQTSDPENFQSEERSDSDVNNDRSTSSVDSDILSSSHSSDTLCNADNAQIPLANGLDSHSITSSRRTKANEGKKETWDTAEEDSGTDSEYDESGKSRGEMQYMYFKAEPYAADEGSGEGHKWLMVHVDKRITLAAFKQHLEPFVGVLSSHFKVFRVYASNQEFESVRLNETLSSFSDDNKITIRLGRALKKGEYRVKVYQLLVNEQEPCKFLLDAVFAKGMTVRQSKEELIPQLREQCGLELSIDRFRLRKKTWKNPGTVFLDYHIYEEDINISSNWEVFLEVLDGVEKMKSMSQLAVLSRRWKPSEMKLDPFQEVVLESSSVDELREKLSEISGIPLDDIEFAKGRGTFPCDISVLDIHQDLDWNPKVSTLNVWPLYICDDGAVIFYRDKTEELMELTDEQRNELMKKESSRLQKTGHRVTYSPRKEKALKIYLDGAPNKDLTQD
Method in brief: as §1

USP48 = biological target: T3, USP48 (UniProt Q86UV5)
T3 sequence (whole entry): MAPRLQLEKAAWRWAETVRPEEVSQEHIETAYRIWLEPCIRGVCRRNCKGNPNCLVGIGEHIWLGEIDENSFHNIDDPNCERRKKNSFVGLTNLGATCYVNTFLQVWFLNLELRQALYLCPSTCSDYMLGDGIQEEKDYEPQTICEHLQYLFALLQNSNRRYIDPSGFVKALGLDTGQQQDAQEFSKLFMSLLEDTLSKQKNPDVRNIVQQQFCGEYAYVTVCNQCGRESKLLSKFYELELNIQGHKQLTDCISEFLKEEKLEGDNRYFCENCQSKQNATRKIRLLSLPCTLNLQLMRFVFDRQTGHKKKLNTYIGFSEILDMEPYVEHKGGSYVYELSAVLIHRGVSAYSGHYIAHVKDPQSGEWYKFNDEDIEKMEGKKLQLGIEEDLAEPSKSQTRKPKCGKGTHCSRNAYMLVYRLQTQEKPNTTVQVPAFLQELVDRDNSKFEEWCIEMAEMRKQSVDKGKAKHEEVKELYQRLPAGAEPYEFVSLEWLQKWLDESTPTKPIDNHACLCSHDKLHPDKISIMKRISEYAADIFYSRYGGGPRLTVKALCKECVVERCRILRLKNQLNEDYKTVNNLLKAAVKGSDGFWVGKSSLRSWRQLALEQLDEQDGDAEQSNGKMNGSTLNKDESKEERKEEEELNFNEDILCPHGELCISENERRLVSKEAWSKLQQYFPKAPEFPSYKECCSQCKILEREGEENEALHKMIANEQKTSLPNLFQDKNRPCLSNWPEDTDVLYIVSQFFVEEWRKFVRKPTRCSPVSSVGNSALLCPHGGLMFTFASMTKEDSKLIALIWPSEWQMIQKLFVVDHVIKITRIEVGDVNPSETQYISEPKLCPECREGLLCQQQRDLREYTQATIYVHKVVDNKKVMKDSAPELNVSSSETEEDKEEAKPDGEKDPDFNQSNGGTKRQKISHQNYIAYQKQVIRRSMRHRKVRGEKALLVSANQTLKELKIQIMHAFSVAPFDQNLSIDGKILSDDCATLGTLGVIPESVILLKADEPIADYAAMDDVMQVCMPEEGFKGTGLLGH
Method in brief: as §1

USP5 = biological target: T4, USP5 (UniProt P45974)
T4 sequence (whole entry): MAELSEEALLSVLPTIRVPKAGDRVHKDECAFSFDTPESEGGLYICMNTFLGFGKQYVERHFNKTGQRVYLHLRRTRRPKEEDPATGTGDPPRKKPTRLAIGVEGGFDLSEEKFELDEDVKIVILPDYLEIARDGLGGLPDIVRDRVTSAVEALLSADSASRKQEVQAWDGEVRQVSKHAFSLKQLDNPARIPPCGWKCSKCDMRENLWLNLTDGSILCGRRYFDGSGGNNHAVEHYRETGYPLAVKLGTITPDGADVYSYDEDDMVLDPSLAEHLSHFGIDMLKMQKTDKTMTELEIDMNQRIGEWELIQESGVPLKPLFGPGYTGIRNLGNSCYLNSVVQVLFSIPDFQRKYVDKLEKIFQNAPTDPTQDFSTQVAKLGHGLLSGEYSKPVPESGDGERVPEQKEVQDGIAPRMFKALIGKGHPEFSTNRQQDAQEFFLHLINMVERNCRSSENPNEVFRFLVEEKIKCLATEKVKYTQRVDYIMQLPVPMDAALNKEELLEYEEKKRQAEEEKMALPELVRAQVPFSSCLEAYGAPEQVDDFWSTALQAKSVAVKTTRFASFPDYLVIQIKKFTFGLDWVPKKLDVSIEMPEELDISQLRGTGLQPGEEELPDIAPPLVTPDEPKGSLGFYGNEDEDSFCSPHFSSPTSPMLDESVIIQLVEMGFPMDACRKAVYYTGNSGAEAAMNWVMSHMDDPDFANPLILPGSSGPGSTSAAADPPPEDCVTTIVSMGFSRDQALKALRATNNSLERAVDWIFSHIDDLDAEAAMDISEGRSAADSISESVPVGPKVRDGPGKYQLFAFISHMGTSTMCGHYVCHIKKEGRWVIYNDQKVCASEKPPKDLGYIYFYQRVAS
Method in brief: as §1

USP54 = USP54 (UniProt Q70EL1)
Method in brief: as §1

USP7 = USP7 (UniProt Q93009)
Method in brief: as §1

USP8 = biological target: T5, USP8 (UniProt P40818)
T5 sequence (whole entry): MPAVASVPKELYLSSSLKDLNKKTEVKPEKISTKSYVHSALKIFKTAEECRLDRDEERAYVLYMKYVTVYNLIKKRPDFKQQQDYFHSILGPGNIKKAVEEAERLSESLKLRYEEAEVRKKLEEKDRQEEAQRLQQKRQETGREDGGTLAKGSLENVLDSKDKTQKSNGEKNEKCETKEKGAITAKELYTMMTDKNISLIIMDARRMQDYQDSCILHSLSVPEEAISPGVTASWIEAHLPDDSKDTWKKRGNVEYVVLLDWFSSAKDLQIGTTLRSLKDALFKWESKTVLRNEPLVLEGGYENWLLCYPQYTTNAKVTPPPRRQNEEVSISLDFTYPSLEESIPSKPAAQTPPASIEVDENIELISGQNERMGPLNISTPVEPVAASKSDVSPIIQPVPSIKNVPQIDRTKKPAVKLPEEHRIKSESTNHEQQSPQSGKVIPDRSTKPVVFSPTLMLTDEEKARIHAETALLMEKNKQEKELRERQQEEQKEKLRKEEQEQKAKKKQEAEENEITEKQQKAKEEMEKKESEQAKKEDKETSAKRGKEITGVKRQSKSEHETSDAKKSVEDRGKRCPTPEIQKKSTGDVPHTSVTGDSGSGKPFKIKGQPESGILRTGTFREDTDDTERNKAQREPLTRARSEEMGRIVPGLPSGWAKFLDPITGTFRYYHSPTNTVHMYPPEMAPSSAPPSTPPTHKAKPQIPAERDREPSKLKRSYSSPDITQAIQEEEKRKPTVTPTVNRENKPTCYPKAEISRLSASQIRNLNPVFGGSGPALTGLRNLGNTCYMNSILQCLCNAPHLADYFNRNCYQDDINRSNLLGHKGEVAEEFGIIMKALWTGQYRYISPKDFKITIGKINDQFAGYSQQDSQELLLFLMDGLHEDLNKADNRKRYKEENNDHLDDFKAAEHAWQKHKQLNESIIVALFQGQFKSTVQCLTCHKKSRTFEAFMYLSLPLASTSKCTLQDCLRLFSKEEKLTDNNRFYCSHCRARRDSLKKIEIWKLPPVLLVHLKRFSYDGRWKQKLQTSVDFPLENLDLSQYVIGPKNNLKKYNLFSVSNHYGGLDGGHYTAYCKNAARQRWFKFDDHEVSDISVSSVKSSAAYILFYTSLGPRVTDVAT
Method in brief: as §1

USP9X = USP9X (UniProt Q93008)
Method in brief: as §1

UniProt O00487 = biological target: UniProt O00487
Method in brief: as §1

Measured: log2 ratio of Biotin-Ahx-Ub-VS probe labelling

Chain of USP9X (Q93008 whole entry): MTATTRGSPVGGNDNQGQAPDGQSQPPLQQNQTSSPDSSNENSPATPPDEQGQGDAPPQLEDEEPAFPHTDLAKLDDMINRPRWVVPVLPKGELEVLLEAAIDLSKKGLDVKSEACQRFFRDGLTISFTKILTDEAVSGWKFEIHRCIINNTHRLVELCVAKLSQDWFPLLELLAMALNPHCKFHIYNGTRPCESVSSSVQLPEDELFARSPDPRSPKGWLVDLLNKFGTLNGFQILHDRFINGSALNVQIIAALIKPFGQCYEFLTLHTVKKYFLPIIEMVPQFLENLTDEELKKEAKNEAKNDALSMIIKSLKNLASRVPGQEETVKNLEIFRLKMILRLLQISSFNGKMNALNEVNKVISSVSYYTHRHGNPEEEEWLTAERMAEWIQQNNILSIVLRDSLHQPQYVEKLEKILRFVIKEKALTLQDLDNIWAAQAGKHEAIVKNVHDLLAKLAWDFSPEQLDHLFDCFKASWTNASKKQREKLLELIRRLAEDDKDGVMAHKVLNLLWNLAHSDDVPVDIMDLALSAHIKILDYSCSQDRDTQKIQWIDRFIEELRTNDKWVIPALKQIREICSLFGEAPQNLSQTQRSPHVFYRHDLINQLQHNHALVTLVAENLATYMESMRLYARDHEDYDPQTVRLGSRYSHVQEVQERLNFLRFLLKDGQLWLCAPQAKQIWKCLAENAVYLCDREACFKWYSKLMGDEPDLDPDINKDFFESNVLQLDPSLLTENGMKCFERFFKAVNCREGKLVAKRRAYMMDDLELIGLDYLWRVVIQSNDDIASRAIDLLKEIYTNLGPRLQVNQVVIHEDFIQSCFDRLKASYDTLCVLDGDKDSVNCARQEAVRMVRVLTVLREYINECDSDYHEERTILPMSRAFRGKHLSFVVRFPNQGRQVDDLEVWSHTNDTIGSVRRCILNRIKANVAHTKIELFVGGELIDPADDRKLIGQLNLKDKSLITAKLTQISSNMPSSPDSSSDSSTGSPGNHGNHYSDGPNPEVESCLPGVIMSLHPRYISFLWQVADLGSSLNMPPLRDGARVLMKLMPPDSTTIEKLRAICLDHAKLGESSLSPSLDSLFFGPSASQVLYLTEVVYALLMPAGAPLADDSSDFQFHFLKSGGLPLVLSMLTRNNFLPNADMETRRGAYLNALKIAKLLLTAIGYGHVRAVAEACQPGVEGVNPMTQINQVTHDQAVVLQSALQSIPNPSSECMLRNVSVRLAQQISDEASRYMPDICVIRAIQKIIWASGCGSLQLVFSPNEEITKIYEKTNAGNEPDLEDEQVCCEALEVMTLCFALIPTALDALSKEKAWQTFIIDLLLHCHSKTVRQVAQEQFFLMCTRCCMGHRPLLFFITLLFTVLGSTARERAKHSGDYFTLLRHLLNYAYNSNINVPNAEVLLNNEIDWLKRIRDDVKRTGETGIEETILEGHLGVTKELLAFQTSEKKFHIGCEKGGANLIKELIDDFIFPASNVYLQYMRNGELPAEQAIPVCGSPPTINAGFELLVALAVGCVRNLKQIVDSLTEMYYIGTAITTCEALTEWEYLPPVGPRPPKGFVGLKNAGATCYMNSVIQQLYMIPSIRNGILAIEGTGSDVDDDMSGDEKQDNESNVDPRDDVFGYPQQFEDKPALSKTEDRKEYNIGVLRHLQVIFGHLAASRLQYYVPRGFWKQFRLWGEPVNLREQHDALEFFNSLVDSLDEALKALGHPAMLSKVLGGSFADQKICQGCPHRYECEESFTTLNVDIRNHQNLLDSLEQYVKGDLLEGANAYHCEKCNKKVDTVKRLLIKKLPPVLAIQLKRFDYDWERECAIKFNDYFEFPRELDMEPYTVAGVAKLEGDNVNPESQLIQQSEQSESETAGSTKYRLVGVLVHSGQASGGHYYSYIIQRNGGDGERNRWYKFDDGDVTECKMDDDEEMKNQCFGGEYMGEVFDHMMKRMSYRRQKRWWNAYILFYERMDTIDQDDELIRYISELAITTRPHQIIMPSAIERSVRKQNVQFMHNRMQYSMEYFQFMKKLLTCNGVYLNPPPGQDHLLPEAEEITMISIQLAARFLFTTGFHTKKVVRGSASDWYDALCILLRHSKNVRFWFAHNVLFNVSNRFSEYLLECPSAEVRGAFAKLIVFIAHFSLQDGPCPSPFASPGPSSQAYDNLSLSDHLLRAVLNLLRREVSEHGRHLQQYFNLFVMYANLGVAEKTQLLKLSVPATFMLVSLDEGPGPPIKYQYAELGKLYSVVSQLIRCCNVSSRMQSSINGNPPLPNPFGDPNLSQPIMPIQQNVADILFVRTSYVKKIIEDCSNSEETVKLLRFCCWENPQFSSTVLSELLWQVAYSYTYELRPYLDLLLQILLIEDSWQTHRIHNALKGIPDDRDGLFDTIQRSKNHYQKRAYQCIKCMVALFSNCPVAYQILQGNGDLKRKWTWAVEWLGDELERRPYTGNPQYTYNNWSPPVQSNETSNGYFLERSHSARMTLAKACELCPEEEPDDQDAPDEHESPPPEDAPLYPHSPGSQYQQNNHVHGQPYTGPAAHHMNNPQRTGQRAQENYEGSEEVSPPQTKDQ
Chain of USP46 (P62068 whole entry): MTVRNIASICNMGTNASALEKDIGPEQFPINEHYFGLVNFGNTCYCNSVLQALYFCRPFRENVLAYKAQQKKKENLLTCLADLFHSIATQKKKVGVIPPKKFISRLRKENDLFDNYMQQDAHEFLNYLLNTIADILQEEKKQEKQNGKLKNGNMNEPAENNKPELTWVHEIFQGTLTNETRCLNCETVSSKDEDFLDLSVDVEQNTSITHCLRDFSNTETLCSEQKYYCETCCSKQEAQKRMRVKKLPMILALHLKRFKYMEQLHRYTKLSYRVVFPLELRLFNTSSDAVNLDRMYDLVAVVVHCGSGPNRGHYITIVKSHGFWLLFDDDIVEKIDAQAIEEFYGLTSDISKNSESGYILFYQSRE
Chain of USP7 (Q93009 whole entry, looked up): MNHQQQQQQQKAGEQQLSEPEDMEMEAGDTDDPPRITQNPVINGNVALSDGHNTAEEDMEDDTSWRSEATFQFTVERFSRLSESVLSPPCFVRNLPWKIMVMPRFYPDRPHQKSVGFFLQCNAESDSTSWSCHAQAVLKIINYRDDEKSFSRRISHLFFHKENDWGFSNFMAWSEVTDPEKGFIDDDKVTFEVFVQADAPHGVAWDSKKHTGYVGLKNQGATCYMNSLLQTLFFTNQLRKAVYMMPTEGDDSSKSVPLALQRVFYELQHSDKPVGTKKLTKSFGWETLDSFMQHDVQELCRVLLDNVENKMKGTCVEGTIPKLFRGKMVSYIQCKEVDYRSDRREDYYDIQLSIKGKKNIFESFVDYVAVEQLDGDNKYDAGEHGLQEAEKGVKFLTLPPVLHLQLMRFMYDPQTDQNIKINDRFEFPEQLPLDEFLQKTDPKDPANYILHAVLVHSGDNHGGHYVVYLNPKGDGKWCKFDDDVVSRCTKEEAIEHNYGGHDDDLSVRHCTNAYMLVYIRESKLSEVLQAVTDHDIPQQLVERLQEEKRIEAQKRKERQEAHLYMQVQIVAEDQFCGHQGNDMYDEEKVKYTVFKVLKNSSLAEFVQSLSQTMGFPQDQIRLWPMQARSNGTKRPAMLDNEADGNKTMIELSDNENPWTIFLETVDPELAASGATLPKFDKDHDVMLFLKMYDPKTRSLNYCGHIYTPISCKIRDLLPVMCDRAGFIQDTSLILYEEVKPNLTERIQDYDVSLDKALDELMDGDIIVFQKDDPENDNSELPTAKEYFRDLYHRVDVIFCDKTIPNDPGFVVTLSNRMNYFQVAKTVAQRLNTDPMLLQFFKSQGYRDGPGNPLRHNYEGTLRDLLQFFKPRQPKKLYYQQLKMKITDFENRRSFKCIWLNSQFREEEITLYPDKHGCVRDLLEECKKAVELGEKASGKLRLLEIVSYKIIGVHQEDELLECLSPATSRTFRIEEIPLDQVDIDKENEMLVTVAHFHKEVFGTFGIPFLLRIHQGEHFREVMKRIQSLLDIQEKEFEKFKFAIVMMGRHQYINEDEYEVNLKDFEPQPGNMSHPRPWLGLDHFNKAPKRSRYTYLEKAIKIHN
Chain of UniProt O00487 (O00487 whole entry): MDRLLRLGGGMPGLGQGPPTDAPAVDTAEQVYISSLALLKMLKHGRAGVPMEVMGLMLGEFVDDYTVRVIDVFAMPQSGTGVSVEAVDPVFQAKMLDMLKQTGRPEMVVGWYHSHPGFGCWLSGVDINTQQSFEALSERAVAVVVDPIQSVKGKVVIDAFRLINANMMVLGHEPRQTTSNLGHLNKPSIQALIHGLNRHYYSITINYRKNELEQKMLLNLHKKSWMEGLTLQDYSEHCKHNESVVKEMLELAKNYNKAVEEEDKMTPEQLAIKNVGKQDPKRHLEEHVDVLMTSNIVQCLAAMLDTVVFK

Cc1ccccc1CN(C)C(=O)CCl
inactive: USP42 -0.263 | USP46 -0.653 | USP47 -1 | USP48 -0.83 | USP5 -0.152 | USP54 1.1 | USP8 -0.825 | USP9X -0.836 | UniProt O00487 -0.14
active: USP7 -1.57

O=C(CCl)N1CCOC2(CCC2)C1
inactive: USP42 0.183 | USP46 0.171 | USP47 -0.386 | USP48 -0.474 | USP5 0.109 | USP54 -0.395 | USP7 0.0903 | USP8 -0.347 | USP9X 0.105 | UniProt O00487 -0.0639
